Most compounds without a hit are left out; they make up all but 12% or so of the library.
Pf growth 48h = inhibits P. falciparum growth in the first generation, 48 h; P. falciparum luciferase growth in erythrocytes, 48 h; Potency, µM (titrated, usually from 28.7 µM), for the others: at the top dose activity change, negative = inhibition, actives largely listed as inhibitors; actives 5.9% (n = 310,000); AID 504832; further: on the % scale 0 is the no-effect control and ±100 the full control effect
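Compounds are pin-transferred into medium, infected erythrocytes (2% hematocrit, 0.1% parasitemia final) are added, and plates sit one parasite generation at 37 C in 5% CO2. Detection reagent is then added and luminescence measured.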
HCV inh = HCV inhibition. Huh7.5.1 HCVcc-Cre infection, luciferase reporter, 44 h. Potency, µM (top dose mostly 41.8 µM), for inactives: at the highest dose activity change, negative = inhibition, usual class: inhibitors. actives 3.4% (n = 340,000); further: on the % scale 0 is the no-effect control and ±100 the full control effect
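Cells seeded at 1,000/well and cultured 4 h, then compounds added followed by HCVcc-Cre virus (~0.5 moi). After 44 h further culture, luciferase substrate was added, plates held 15 min at room temperature, and luminescence read for 15 sec.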
AMA1-RON2 inh = inhibitors of Plasmodium falciparum AMA1-RON2 interaction. AlphaScreen AMA1-biotinylated RON2 peptide binding. Potency, µM (doses to about 58.2 µM), for the others: at the top dose activity change, negative = inhibition, most hits filed as inhibitors. actives 0.2% (n = 360,000). AID 720542;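 further: 0% = vehicle wells and -100% = peptide control; nearly all actives have a fitted effect of over 45% in size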
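AMA1 (3D7) with his tag at 25 nM final met compounds first, then biotinylated RON2 peptide at 25 nM; detection used donor plus acceptor beads, 10 µg/mL apiece, read by AlphaScreen after 30 min at room temperature.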
SARS PLP yeast = inhibitors of SARS-CoV papain-like protease in yeast; S. cerevisiae expressing SARS-CoV PLpro, growth rescue; Potency, µM (series often up to 32.9 µM), for inactives: at the top dose activity, positive = growth rescue, most hits filed as activators; actives 0.19% (n = 330,000); AID 485353; calls by dose curve; further: 0% is about no effect; nearly all actives have a fitted effect of over 55% in size
NS1 function inh = blocks influenza NS1 protein function; Potency, µM (titrated, usually from 46.1 µM), without a hit: top-dose activity, positive = more growth; actives 0.4% (n = 270,000); calls by dose curve; further: actives are rising curves; nearly all actives have a fitted effect of over 50% in size
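Compounds were scored for reversing the slow growth caused by influenza A NS1 in S. cerevisiae, measured by optical density at 600 nm. Assay medium contained 2% galactose at pH 6.0; NS1-free yeast of the same strain were the positive control.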
Pf growth 96h = P. falciparum growth inhibition at 96 hours. actives 6.9% (n = 320,000). AID 504834. Potency, µM (highest dose often 28.7 µM), inactives show top-dose activity change, negative = inhibition, actives largely listed as inhibitors. P. falciparum luciferase reporter growth, 96 h; further: on the % scale 0 is the no-effect control and ±100 the full control effect
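Infected RBCs, 2% Hct / 0.05% parasitemia final; luciferase-reporter P. falciparum; cpd 96 h, 37 C, 5% CO2; luciferase detection reagent; luminescence.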
* hit, by the source's call; i = inactive; ? = inconclusive; / = no result given; [ ] = dose if it differs, or a comment. Unless noted, the call rests on the fitted dose curve; in most records, active means well fitted curve in the direction sought with a large enough effect; inconclusive means small, poorly fitted or top-dose-only effect, or another doubt; inactive means no such curve, though single readings can be large; an effect the other way counts as inactive or inconclusive. Potency means the concentration at half of the fitted maximal effect.

SMILES	Pf growth 48h	HCV inh	AMA1-RON2 inh	SARS PLP yeast	NS1 function inh	Pf growth 96h
Cc1ccc(C)c(OCCC(=O)Nc2cc(S(=O)(=O)N3CCCCC3)ccc2C)c1	/	?	-10%	-3%	/	/
CCn1c(CC(=O)Nc2ccccc2Cl)nnc1SCC(=O)NC1CCCC1	13%	8%	0%	-1%	8%	-4%
CC(=O)Nc1ccc(S(=O)(=O)N(C)C2CCN(C)CC2)cc1	7%	6%	0%	5%	9%	-29%
COC(=O)c1cc(-c2ccccc2)sc1N	/	2µM*	i	-17%	-11%	166%
Cc1ccc2c(c1)CCCN2CC(=O)N(C)c1c(N)n(Cc2ccccc2)c(=O)[nH]c1=O	1%	2%	-5%[11.6 µM]	-6%	/	-4%
COc1ccc(C(=O)N/C(=C/c2cccs2)c2nc3ccccc3[nH]2)cc1OC	-19%	0%	-1%	1%	3%	4.7µM*
CCO[C@H]1OC(C(=O)N2CCCCCCC2)=C[C@@H](C2CCCCC2)[C@@H]1CCCO	?	7%	-1%	1%	-1%	9.3µM*
Cc1ccc(-c2ccc(=O)n(Cc3c(F)cccc3Cl)n2)cc1	13µM*	?	-4%	0%	-6%	5%
CCOc1ccccc1/C=N/Nc1ccc(Cl)nn1	/	?	-7%	-1%	-5%	-28%
CCOC(=O)C1(Cc2ccc(Cl)cc2)CCN(C(=O)CCc2ccncc2)CC1	?	?	13%	0%	-6%	?
CCN1C[C@@H]2[C@@H]3C(=O)N(Cc4ccccc4)C(=O)[C@@H]3[C@](Cc3ccccc3)(C1=O)N2C(=O)c1ccc(C)cc1	/	14%	-9%	/	/	/
COc1ccc2cc(C(=O)NCc3ccccc3CN3CCCC3)ccc2c1	9.3µM*	7.1µM*	0%	14%	/	?
O=C(NCc1cccs1)c1ccc([N+](=O)[O-])cc1Cl	30%	-1%	-6%	-3%	3%	45%
CCOC(=O)c1cc(-c2ccc(F)cc2)n(CC(=O)NCc2cccnc2)c1C	?	-2%	-3%	0%	/	2.6µM*
CN(C1=NC(=O)C(CC(=O)Nc2ccc(Br)cc2)S1)c1ccc(O)cc1 (configuration not stated)	-11%	?	17%	1%	-7%	5.2µM*
OC1CCCN(c2c3c(nc4cc(-c5cccc(Cl)c5)nn24)CCC3)C1 (configuration not stated)	4.7µM*	?	-8%	-23%	-45%	0%
Cc1ccccc1C(=O)N1CCC(C(=O)Nc2cc(C(F)(F)F)ccc2N2CCCC2)CC1	-24%	-24%	11%	1%	/	10µM*
C=CCN1C2=NCCCN2c2ccccc21	-11%	4%	7%	-1%	0%	?
O=C(CCCCN1CCCCC1)c1ccccc1	/	-14%	1%	/	/	/
O=C(NCc1ccc2c(c1)OCO2)c1ccc(S(=O)(=O)N2CCCCC2)cc1	-7%	-22%	-2%	2%	0%	/
COc1ccc(S(=O)(=O)N2CCC(C(=O)NC3CC3)CC2)cc1	9.3µM*	8%	-6%	3%	8%	15%
O=C(COc1ccccc1Cl)Nc1ccc2[nH]c(=O)[nH]c2c1	6%	-22%	-13%	-4%	/	56%
C/C(=N\NC(=S)NC1CCCCC1)c1cccc(Br)c1	1µM*	0%	0%	3%	12%	0.47µM*
O=c1c2ccccc2sn1-c1cc(S(=O)(=O)N2CCOCC2)ccc1N1CCOCC1	3.7µM*	?	16%	8%	10%	10%
N=c1c(C(=O)NCc2ccc3c(c2)OCO3)cc2c(=O)n3ccccc3nc2n1CC1CCCO1 (configuration not stated)	?	?	-5%	-14%	-2%	?
CC(C)C(c1nnnn1Cc1ccccc1)N1CCc2ccccc2C1 (configuration not stated)	?	-1%	-2%	-9%	-44%	/
Cn1cnnc1SCC(=O)Nc1ccc(OC(F)F)cc1	13µM*	26%	-2%	3%	/	-4%
COc1cc(OC)cc(-c2c(-c3cccs3)c3cc(-c4cccc5[nH]ccc45)ccc3n2C)c1	2.3µM*	?	-10%	-3%	/	?
